A short description of experiment [1]: reduced viability of SK-BR-3 breast cancer cells – cell-based, 24 h, human, pilot screen (AID 572).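 Note: compound exposure lasted between 18 and 24 h rather than exactly 24 h; 100% = carrier-treated control wells.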 The note with it: SK-BR-3 viability, CellTiter-Glo luminescence, at 10 µM, stronger effect = lower value. On the technique in general: Cellular ATP, detected with luciferase, serves as a proxy for viable cell number.
Experiment [2] is described as follows: HUVEC growth inhibition – cell-based, human, primary screen (AID 575;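 active = viability at or below 30% in both replicate assays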;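 note: 100% = median of untreated cell wells with 0.1% DMSO on each plate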). The conditions noted are these: HUVEC proliferation, CellTiter-Glo luminescence, 72 h; at 10 µM; stronger effect = lower value.
Experiment [3] in a line: H69AR cell proliferation blockers – human, duplicate replicates, primary screen (AID 580;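 active = viability at or under a set limit in both replicates, limit being median viability minus 3 SD, cut at about 48% in these data, passing the limit was not always enough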;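 note: 100% = mean luminescence of untreated wells and 0% = no signal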). The note with it: H69AR lung tumor cells viability, ATP luminescence, 72 h; at 10 µM; stronger effect = lower value.
Experiment [4] in a line: MRP1 drug-resistance reversers in H69AR cells – cell-based, doxorubicin co-treatment, pilot screen (AID 601;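 active = viability loss from added drug above about 55%, and viability with drug at most 40%, in both replicates, limit read from the data, passing the limit was not always enough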). The note with it: CellTiter-Glo, 72 h, at 10 µM; for differential viability (reversal): stronger effect = higher value.
Experiment [5] in a line: yeast transport mutant growth inhibition pilot in 384-well plates, post-Golgi transport modulator project (AID 636; in the data active = inhibition above about 31%). The conditions noted are these: absorbance 615 nm, about 18 h, stronger effect = higher value.
Experiment [6] can be described thus: growth suppression of yeast trafficking mutant, preliminary HTS, modulators of trafficking downstream of Golgi apparatus project, 1536-format plate, OD 615 nm (AID 637; in the data active = inhibition above about 30%). The conditions noted are these: yeast transport mutant growth, absorbance 615 nm, 18 h; stronger effect = higher value.
Experiment [7] can be described thus: S. cerevisiae growth inhibition in permissive medium (OD615), pilot counter-assay for S. cerevisiae lifespan shortening project, permissive growth control (AID 705;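 active = growth inhibition above 25% in both replicates, a cutoff set 3 SD above the mean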). The conditions noted are these: OD615, 24 h, at 10 µM, stronger effect = higher value.
The nature of experiment [8]: S. cerevisiae growth inhibition in restrictive medium, OD615, pilot screen, restrictive growth control, yeast lifespan reduction project (AID 706;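 active = growth inhibition above a set limit, 3 SD over mean compound inhibition, in both replicates, cut at about 43% in these data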;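 note: modified DeaD lifespan yeast strain shifted to restrictive glucose medium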). The conditions noted are these: OD615, 48 h, at 10 µM, stronger effect = higher value.
The nature of experiment [9]: doxorubicin toxicity protection in MRP-1 cells – H69AR cells, CellTiter-Glo, duplicate, MRP-1 activator project, pilot screen (AID 807;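 active = viability increase at or above a cutoff of the median across tested compounds plus 3 SD, cut at about 8.5% in these data, passing the limit was not always enough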;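 note: compound pretreatment 18-22 h then 72 h combined with doxorubicin; 0% = doxorubicin alone and 100% = vehicle without doxorubicin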). The note with it: H69AR viability with doxorubicin, CellTiter-Glo luminescence; at 10 µM; stronger effect = higher value.
A short description of experiment [10]: viability of PTEN-null HCT116 cells – cell-based, HCT116 clonal line, CellTiter-Glo, pilot screen (AID 824;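 active = viability at or below 27.92% in each of two runs, the all-compound median minus 4 SD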;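 note: 0% = 20 µM Hyamine control and 100% = vehicle cell control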). The conditions noted are these: HCT116 PTEN-deleted viability, 60 h, at 10 µM, stronger effect = lower value.
Experiment [11] in a line: RAM pathway blockade in budding yeast – dse1pr::URA3 reporter, 5-FOA selection, pilot screen (AID 869;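 active = inhibition over a set limit, the all-compound mean plus 3 SD, in both replicate runs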;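 note: 0% = DMSO wells with no growth and 100% = 10 µM 1-NA-PP1 with full growth; RAM network block rescues cells from 5-FOA so hits raise OD615 growth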). The conditions noted are these: S. cerevisiae dse1pr::URA3 5-FOA growth, OD615, 2 d; at 10 µM; stronger effect = higher value; strain carries analog-sensitive mutant Cbk1 kinase.
A short description of experiment [12]: RAM signaling pathway blockade in yeast – S. cerevisiae, Pdr1DBD-CYC8 efflux-inhibited sensitized strain, primary screen (AID 1298;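 active = RAM network inhibition above 8.4% in each of two replicates, 3 SD over the compound average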;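 note: 0% = DMSO untreated cells without growth and 100% = 10 µM 1-NA-PP1 full growth; higher means more yeast growth rescued from 5-FOA killing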). The conditions noted are these: S. cerevisiae cbk1-as DSE1-URA3 strain, 5-FOA growth OD615, 2 d; at 50 µM; stronger effect = higher value.
Experiment [13] in a line: viability of HCT116 without oncogenic beta-catenin – human colon tumor cells, pilot screen (AID 823;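 active = cell viability at or below a set limit in both duplicate runs, the limit being the all-compound median minus 4 SD, cut at about 23% in these data, passing the limit was not always enough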;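 note: 0% = wells killed by 20 µM Hyamine and 100% = untreated DMSO cell wells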). The note with it: HCT116 beta-catenin knockout viability, CellTiter-Glo, 60 h; at 10 µM; stronger effect = lower value.
Setting [14] is: H69AR cells + 2 uM doxorubicin, measured here: viability with 2 uM doxorubicin, stronger effect = lower value.
Where [15] appears, read: H69AR cells, compound alone cytotoxicity.

Results filed as inconclusive are left out. Activity calls are given as the source filed them.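 Rule for the calls, unless noted: active = viability at or below 10% of carrier control in both of two separate runs; inconclusive = viability at or below 10% in only one of the two runs; inactive = the rest.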

Turning to `CCNc1ccc(C(=O)OCC)cc1NC(=O)c1cc(S(=O)(=O)N2CCOCC2)ccc1C`, the viability in [1] was 108% (inactive); in [2], 83.3% (inactive); in experiment [3], 98.5% (inactive); in experiment [4] (setting [14]) it was 90.5%; in experiment [4] (setting [15]), 98.5%; in experiment [10] it was 87.1% (inactive). For the same molecule, the differential viability (reversal) in experiment [4] (H69AR cells + 2 uM doxorubicin) is 8.02% (inactive). Besides, the inhibition is 2.99% (inactive) in experiment [5], 5.41% (inactive) in [6] and 0.96% (inactive) in experiment [11]. Moreover, the growth inhibition in experiment [7] is -9.95% (inactive); in [8], -3.6% (inactive). Further, in experiment [9], the viability increase was -5.71% (inactive). Moreover, the RAM network inhibition in experiment [12] was 8.14% (inactive).
Turning to `O=C(C1CC1)N1CCc2cc(Br)cc(S(=O)(=O)N3CCOCC3)c21`, the viability in [1] is 98% (inactive); in [2], 88.5% (inactive); in experiment [3], 90.6% (inactive); in experiment [4] (setting [14]), 80.1%; in experiment [4] (setting [15]) it was 90.6%; in experiment [13] it was 91.9% (inactive). The viability in experiment [10] is 83.2% (inactive). In addition, the differential viability (reversal) in [4] (H69AR cells + 2 uM doxorubicin) is 10.4% (inactive). For the same molecule, the inhibition is -7.95% (inactive) in experiment [5], 1.11% (inactive) in [6] and 1.35% (inactive) in experiment [11]. The growth inhibition in experiment [7] was -11.8% (inactive); in experiment [8] it was -12.8% (inactive). In addition, the viability increase in [9] is -5.31% (inactive). Further, in experiment [12], the RAM network inhibition is 2.33% (inactive).
For `CCOC(=O)Cn1c(CN(C)Cc2ccccc2)nc2c1c(=O)n(C)c(=O)n2C`, the viability in [1] is 94% (inactive); in experiment [2], 112% (inactive); in experiment [3] it was 87.1% (inactive); in experiment [4] (setting [14]), 96.6%; in [4] (setting [15]), 87.1%; in [13], 82.9% (inactive). The differential viability (reversal) in experiment [4] (H69AR cells + 2 uM doxorubicin) is -9.54% (inactive). Moreover, the inhibition in [5] was -7.43% (inactive); in experiment [6], 0.18% (inactive); in experiment [11] it was 0.24% (inactive). The results for the growth inhibition in experiment [7] and in experiment [8] were -28.8% (inactive) and -4.63% (inactive), respectively. In experiment [9], the viability increase is -2.98% (inactive). Also, the RAM network inhibition in [12] was -0.42% (inactive).
In the case of `COc1ccc(OCCCC(=O)Nc2nncs2)cc1`, the viability was 97% (inactive) in experiment [1]; 101% (inactive) in experiment [2]; 89.6% (inactive) in experiment [3]; 83.1% in experiment [4] (setting [14]); 89.6% in experiment [4] (setting [15]); 94.5% (inactive) in [13]. Moreover, in experiment [4] (H69AR cells + 2 uM doxorubicin), the differential viability (reversal) is 6.49% (inactive). Further, the inhibition in experiment [5] was -5.27% (inactive); in experiment [6], -2.73% (inactive); in [11] it was 2.95% (inactive). In addition, the growth inhibition was -11.5% (inactive) in [7] and -0.545% (inactive) in [8]. Also, the viability increase in experiment [9] is -0.07% (inactive). For the same molecule, in experiment [12], the RAM network inhibition was 4.52% (inactive).
Turning to `CC1=C(C(=O)OC2CCCCCC2)C(c2ccc(C)o2)C2=C(CCCC2=O)N1` (stereo unspecified), the viability in [1] is 124% (inactive); in experiment [2], 102% (inactive); in experiment [3], 97.2% (inactive); in experiment [4] (setting [14]) it was 101%; in experiment [4] (setting [15]) it was 97.2%; in experiment [13], 70.8% (inactive). Moreover, the viability in experiment [10] was 78.8% (inactive). The differential viability (reversal) in [4] (H69AR cells + 2 uM doxorubicin) is -3.5% (inactive). The values for the inhibition in experiment [5], in experiment [6] and in [11] were -1.49% (inactive), 2.38% (inactive) and 1.77% (inactive), respectively. The growth inhibition in experiment [7] is -11.2% (inactive); in experiment [8], -22.5% (inactive). Further, the viability increase in [9] is -2% (inactive). Also, the RAM network inhibition in experiment [12] is 1.63% (inactive).
In the case of `Cc1oc(-c2cccc(Cl)c2)nc1CN1CCC(C(=O)N2CCN(c3ccccc3F)CC2)CC1`, the viability was 73% (inactive) in experiment [1]; 4.6% (active) in experiment [2]; 32.3% (active) in experiment [3]; 57% in [4] (setting [14]); 32.3% in experiment [4] (setting [15]); 17.2% (active) in experiment [13]. Moreover, in experiment [10], the viability was 10.2% (active). In addition, in [4] (H69AR cells + 2 uM doxorubicin), the differential viability (reversal) was -24.7% (inactive). Besides, the inhibition in [5] was -1.6% (inactive); in [6] it was -3.28% (inactive); in experiment [11], 1.05% (inactive). In addition, the growth inhibition is 0.125% (inactive) in experiment [7] and 1.06% (inactive) in experiment [8]. The viability increase in experiment [9] is -7.78% (inactive). The RAM network inhibition in experiment [12] was 6.04% (inactive).
As for `Cc1ccc(-c2oc3ccccc3c(=O)c2O)cc1`, the viability in experiment [1] was 78.5% (inactive); in experiment [3], 67.8% (inactive); in [4] (setting [14]) it was 74.5%; in [4] (setting [15]), 67.8%; in experiment [13], 10.2% (active); in experiment [10] it was 11.8% (active). The differential viability (reversal) in [4] (H69AR cells + 2 uM doxorubicin) was -6.71% (inactive). Besides, the inhibition in experiment [5] is -3.87% (inactive); in [6], -1.17% (inactive); in experiment [11], 2.66% (inactive). Also, the figures for the growth inhibition in experiment [7] and in experiment [8] were -12.1% (inactive) and -12.3% (inactive), respectively. Moreover, the viability increase in [9] was -5.56% (inactive). Besides, in [12], the RAM network inhibition is 0.63% (inactive).
As for `NC(=O)c1sc2nc(N3CCCCC3)c3c(c2c1N)CCCC3`, the viability is 75% (inactive) in experiment [1]; 82.8% (inactive) in [2]; 85.7% (inactive) in [3]; 86.4% in [4] (setting [14]); 85.7% in [4] (setting [15]); 104% (inactive) in [13]. Besides, in [10], the viability is 94.6% (inactive). In addition, the differential viability (reversal) in [4] (H69AR cells + 2 uM doxorubicin) is -0.75% (inactive). Also, the results for the inhibition in experiment [5], in experiment [6] and in [11] were -6.89% (inactive), 2.17% (inactive) and 0.715% (inactive), respectively. In addition, the growth inhibition in experiment [7] is 8.56% (inactive). Moreover, the viability increase in experiment [9] is -3.63% (inactive). The RAM network inhibition in [12] is 5.61% (inactive).
With `COC(=O)c1cc(=O)n(Cc2ccc3c(c2)OCO3)c(=Nc2ccccc2)s1`, the viability in [1] was 90% (inactive); in [4] (setting [14]) it was 43.1%; in [4] (setting [15]), 38.1%; in experiment [13], 71.1% (inactive); in [10] it was 73.3% (inactive). For the same molecule, the differential viability (reversal) in experiment [4] (H69AR cells + 2 uM doxorubicin) was -4.97% (inactive). Further, the values for the inhibition in experiment [5], in experiment [6] and in experiment [11] were -5.2% (inactive), 4.43% (inactive) and 3.41% (inactive), respectively. The growth inhibition was 4.22% (inactive) in experiment [7] and -1% (inactive) in experiment [8]. Moreover, the viability increase in experiment [9] is -5.95% (inactive). In addition, the RAM network inhibition in [12] is 5.96% (inactive).
Turning to `COC(=O)c1[nH]c2c(c1C)C(=O)CC(c1cc(OC)ccc1OC)C2` (stereo unspecified), the viability was 98.5% (inactive) in [1]; 14.9% (active) in [3]; 51.9% in experiment [4] (setting [14]); 14.9% in experiment [4] (setting [15]); 34.6% (inactive) in experiment [13]; 29.4% (inactive) in experiment [10]. Besides, the differential viability (reversal) in experiment [4] (H69AR cells + 2 uM doxorubicin) was -37% (inactive). Moreover, the inhibition was -6.8% (inactive) in [5] and -6.33% (inactive) in [6]. Also, the values for the growth inhibition in experiment [7] and in [8] were -10.4% (inactive) and -8.8% (inactive), respectively. In addition, the viability increase in experiment [9] is -5.77% (inactive). For the same molecule, in [12], the RAM network inhibition was 1.94% (inactive).
In the case of `O=C(CN1CCN(Cc2ccccc2)CC1)NCC1COc2ccccc2O1` (stereo unspecified), the viability in experiment [1] is 108% (inactive); in experiment [2], 110% (inactive); in experiment [3], 93.2% (inactive); in experiment [4] (setting [14]), 86.6%; in experiment [4] (setting [15]) it was 93.2%; in experiment [13], 93.6% (inactive). For the same molecule, the viability in experiment [10] was 96.9% (inactive). Further, the differential viability (reversal) in experiment [4] (H69AR cells + 2 uM doxorubicin) is 6.56% (inactive). Besides, the inhibition is -2.53% (inactive) in [5], -4.73% (inactive) in experiment [6] and -0.145% (inactive) in [11]. In addition, the growth inhibition in [7] was -1.31% (inactive); in [8], -5.58% (inactive). In experiment [9], the viability increase was -1.29% (inactive). Moreover, the RAM network inhibition in experiment [12] was 2.61% (inactive).

One may read the viability as a read-out of living cells in per cent, often relative to untreated cells. As a reminder, the inhibition is the change of the read-out against control, counted positive when it falls.

The record behind these values is PubChem BioAssay.
